# Source: PubChem BioAssay (National Center for Advancing Translational Sciences (NCATS))
# An excerpt weighted towards active compounds, which were near 8% of everything screened.
# SW480 rerep – DNA re-replication induction in SW480 cells. hit rate 1.8% among 340,000. Potency, µM (top dose mostly 46.1 µM), for inactives: top-dose re-replication activation, usual class: activators. SW480 DNA re-replication, Hoechst DNA content imaging, 48 h. AID 624297; note: % of control where 0% means no effect; nearly all actives have a fitted effect of over 55% in size
#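 Image-based DNA-content assay: after two days of treatment, nuclei were labelled with the DNA dye Hoechst and imaged, and hits were compounds raising the count of nuclei showing high fluorescence intensity.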
# HT1080 IDH1KD tx – HT-1080 IDH1 knockdown cell toxicity (counter line); hit rate 2% among 360,000; HT-1080 IDH1 knockdown viability, ATP luminescence, 48 h; Potency, µM (highest dose often 46.1 µM), for the others: at the top dose activity, negative = toxicity, usual class: cytotoxic;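 note: 0% = DMSO wells and -100% = cell-free medium wells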
#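 IDH1KD HT-1080 cells, 750/well, RPMI + 5% FBS; compound pinned after 2 h settling; 48 h, 37 °C; CellTiter-Glo luminescence; % activity normalised to DMSO and no-cell wells; curves fitted, classed by r2 and efficacy.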
# MCF10A rerep – DNA re-replication induction in MCF 10a cells | MCF 10A DNA re-replication, Hoechst nuclear intensity, 48 h | Potency, µM (doses to about 46.1 µM), inactives show at the top dose activity, positive = re-replication, actives largely listed as activators | hit rate 2.9% among 350,000 | AID 624296; note: % of control where 0% means no effect; nearly all actives have a fitted effect of over 50% in size
# HT1080-NT tox – kills 2HG-producing HT-1080-NT fibrosarcoma cells; AID 686970; HT-1080-NT fibrosarcoma viability, CellTiter-Glo ATP luminescence, 48 h; hit rate 1.6% among 360,000; Potency, µM (series often up to 46.1 µM), without a hit: at the highest dose activity, negative = less viability, most hits filed as cytotoxic;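 note: NT is the 2HG producing partner of a matched IDH1 knockdown line; 0% = DMSO-treated cells and -100% = media-only wells without cells; nearly all actives have a fitted effect of over 55% in size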
#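 Viability by CellTiter-Glo luminescence after 48 h compound exposure at 37C of HT-1080-NT cells (750/well, RPMI, 5% FBS). % activity scaled between DMSO wells and medium-only wells, then curve-fitted and categorized by curve class.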
# KB-3-1 cytotox – kills parental KB-3-1 adenocarcinoma cells; KB-3-1 viability, CellTiter-Glo ATP luminescence, 72 h; Potency, µM (doses to about 46.1 µM), most hits filed as cytotoxic; hit rate 1.4% among 400,000; AID 1347075; note: % is set by controls: 0 for no effect and ±100 for the full control effect; nearly all actives have a fitted effect of over 60% in size
#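 Using CellTiter-Glo luminescence, growth of non-resistant KB-3-1 adenocarcinoma cells is assessed 72 h after pin-tool compound addition at 37 °C. Normalized responses across the concentration series yield fitted curves.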
# KB-V1 MDR tox – kills drug-selected multidrug resistant KB-V1 cells; KB-V1 MDR cells viability, CellTiter-Glo, 72 h; Potency, µM (titrated, usually from 46.1 µM), most hits filed as cytotoxic; hit rate 3.4% among 400,000; note: % is set by controls: 0 for no effect and ±100 for the full control effect; nearly all actives have a fitted effect of over 60% in size
#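 qHTS viability screen in drug-selected KB-V1 MDR cells: 72 h compound treatment at 37 degrees C, ATP luminescence end point.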
# The depositor's hits bear a star; i = inactive; ? = inconclusive; · = not tested or not shown; [ ] = remark or other dose. Calls come from the whole dose curve; as a rule, active = well fitted curve in the direction sought with a large enough effect; inconclusive = small, poorly fitted or top-dose-only effect, or another doubt; inactive = no such curve, though single readings can be large; an effect the other way counts as inactive or inconclusive. Potency is the fitted concentration of half-maximal effect.
SMILES,SW480 rerep,HT1080 IDH1KD tx,MCF10A rerep,HT1080-NT tox,KB-3-1 cytotox,KB-V1 MDR tox
Oc1ccc(CNc2ccc(F)cc2)c2cccnc12,?,18µM*,23µM*,18µM*,?,i
O=C(/C=C/c1ccc(Cl)cc1)NC(=S)Nc1ccccc1C(=O)O,16µM*,?,?,?,i,i
CCOC(=O)c1ccc(S(=O)(=O)Nc2ccccc2-c2nnn(CC)n2)cc1,1%,4%,4%,5%,i,16µM*
COCCNC(=O)Nc1ccc2c(c1)N(C)C(=O)c1ccccc1S2,1%,0%,12%,-5%,i,i
Cc1ccccc1OCc1nc2ccc(S(=O)(=O)N3CCOCC3)cc2[nH]1,0%,2%,5%,-9%,i,21µM*
COc1cccc(CNc2ncc(C(=O)Nc3cc(OC)c(OC)c(OC)c3)c(C)n2)c1,?,?,?,?,8.2µM*,i
COc1ccccc1NC(=S)N(Cc1ccco1)Cc1cc2cccc(C)c2[nH]c1=O,-2%,-8%,13%,-2%,i,?
O=C(Cn1c(=O)n2nc(-c3cccc(F)c3)nc2c2ccccc21)N1CCN(c2ccc(F)cc2)CC1,·,·,·,·,i,i
Cn1ncc2c(Nc3ccccc3Cl)nc(Nc3ccccc3Cl)nc21,23%,?,18µM*,?,i,i
O=C(CC(C(=O)O)c1ccccc1)c1cccs1 (stereo not given),-9%,0%,0%,-3%,i,i
O=C(Cn1cnc2sc(-c3ccccc3)cc2c1=O)NCc1ccco1,?,?,?,?,18µM*,?
COc1ccc(NC(=O)c2ccccc2)c([N+](=O)[O-])c1,?,-17%,?,-8%,i,?
Cc1ccc(-n2c(SCC(N)=O)nc3c(oc4ccccc43)c2=O)cc1C,·,·,·,·,i,i
O=C(c1ccc([N+](=O)[O-])o1)N1CCc2ccccc2C1,?,-22%,2%,-2%,i,?
Cc1ccc(/C=N/NC(=O)c2ccc3c(c2)OCCO3)s1,16µM*,13µM*,?,?,21µM*,?
O=C(NC1CCCC1)c1cc(COc2ccc3ncccc3c2)on1,-16%,?,20%,?,i,?
Cc1nn(Cc2ccccc2)c(C)c1C(=O)OCC(=O)c1cc(C)n(CC(F)(F)F)c1C,4%,?,13µM*,-11%,?,?
CC(CN1CCCC1)OC(=O)C(c1ccccc1)c1ccccc1 (stereo not given),?,18%,0.58µM*,10%,i,i
COc1ccc(C(=O)/C=C/c2ccc(F)cc2)c(OC(=O)c2ccc([N+](=O)[O-])cc2)c1,?,?,?,?,i,?
S=C(NCc1ccco1)Nc1ccc(Br)cc1Cl,2%,-21%,18%,-25%,?,i
COc1cc(NC(=O)COc2ccc(Cl)cc2)ccc1-c1cc2ccccc2oc1=O,?,?,7.3µM*,?,?,?
CCOc1ccccc1NC(=O)c1cc(SC)ccc1Cl,18µM*,-22%,?,-20%,i,?
COc1ccc(/C=N/N(Cc2ccccc2)c2ccccc2)cc1O,2%,23µM*,?,15µM*,i,?
CCc1ccc(NC(=O)c2ccc3c(c2)c(C)c(C)n3Cc2ccccc2)cc1,·,·,·,·,?,8.2µM*
Cc1cccc(/C=N/NC(=O)c2ccccc2OCc2cccc(Br)c2)n1,19%,?,18µM*,-10%,i,i
SMILES,SW480 rerep,HT1080 IDH1KD tx,MCF10A rerep,HT1080-NT tox,KB-3-1 cytotox,KB-V1 MDR tox
Cc1ccc(/C=N/NC(=O)CSc2nc3ccccc3n2C)s1,1%,-8%,?,1%,i,15µM*
O=c1cc(-c2ccccc2Cl)oc2c([N+](=O)[O-])c(O)cc(O)c12,-3%,-29%,0.82µM*,-29%,i,i
CCN(CC)c1ccc([N+](=O)[O-])cc1C(=O)N1CCOCC1,-3%,9%,21%,12%,i,i
O=C(N/N=C(\CC(=O)c1cccs1)C(F)(F)F)c1ccncc1,7.3µM*,?,?,-16%,i,?
CCc1ccc(NC(=O)c2cc(=O)c3ccc(C)c(C)c3o2)cc1,·,·,·,·,i,5.8µM*
Cc1c(Nc2ncnc3c2cnn3-c2ccccc2)c(=O)n(-c2ccccc2)n1C,6%,-9%,4%,-3%,i,?
COc1ccc(NC(=S)NCc2cccs2)cc1,?,16%,?,8%,i,i
CCc1cc(C(=O)Nc2cnn(Cc3ccccc3C)c2)no1,·,·,·,·,i,?
COc1ccccc1-n1c(-c2ccccc2)c[nH]c1=S,-7%,1%,5.2µM*,0%,i,i
S=C(NCc1ccco1)Nc1ccc(Cl)cc1Cl,-11%,-8%,15%,-11%,?,18µM*
CC(=O)c1sc(N/N=C\c2ccc(Br)cc2)nc1C,?,6%,18µM*,8%,i,i
CCOCCCNC(=O)CSCc1nc(-c2ccc(SC)cc2)oc1C,-8%,-3%,4%,5%,i,i
Cc1cc(Cl)ccc1NC(=O)CN1C(=O)COc2ccc(S(=O)(=O)Nc3ccccc3)cc21,·,·,·,·,i,i
C(=C\c1ccccc1)/CN1CCN(C(c2ccccc2)c2nnnn2C2CCCC2)CC1 (stereo not given),·,?,·,?,i,i
N#CCC(=O)N/N=C\c1ccccc1OC/C=C/c1ccccc1,16µM*,-19%,183%,-13%,i,i
Nc1ncnc2nn(C3OC(CO)C(O)C3O)nc12 (stereo not given),·,13µM*,·,?,i,?
Cc1ccc(Nc2c(-c3ccc(N4CCOCC4)cc3)nc3ncccn23)cc1,-2%,-1%,0%,-7%,i,i
CC1=C([N+](=O)[O-])C(c2ccccc2)C2=C(N1)c1ccccc1C2=O (stereo not given),?,?,?,?,0.82µM*,4.6µM*
Clc1cccc(Cc2c(-c3ccco3)nc3ccc(Br)cn23)c1,·,16µM*,·,?,i,i
COc1ccc(C)cc1NC(=O)CN1C(=O)CCc2cc(S(=O)(=O)N3CCOCC3)ccc21,·,·,·,·,i,i
Cc1cc(=O)[nH]c(N/N=C/c2ccccn2)n1,4.1µM*,?,?,?,?,?
